From publication PMC11062922 (Nature Chemical Biology, 2023)
Where two headings read alike, the source gives them in different places.

Key:
Parameters in all cases: species or system human, MV4-11 + K-562 + COLO205 + SK-N-BE2 + OVCAR-8
ACVR1B = settings: read-out: apparent Kd, n = 1
ACVR1 = settings: read-out: apparent Kd, n = 1
ACVR2B = settings: read-out: apparent Kd; compound concentrations: 100 nM and 1000 nM (sheet 'Samples'), CATDS: 0.67080964654625497; n = 1
BCR = settings: read-out: apparent Kd, n = 1
BMPR1B = settings: read-out: apparent Kd; compound concentrations: 100 nM and 1000 nM (sheet 'Samples'), CATDS: 7.3247906456106002E-2; n = 1
CDC7 = settings: read-out: apparent Kd; compound concentrations: 100 nM and 1000 nM (sheet 'Samples'), CATDS: 4.9206883035311198E-2; n = 1
CDK4 = settings: read-out: apparent Kd; compound concentrations: 100 nM and 1000 nM (sheet 'Samples'), CATDS: 4.8870042780869302E-2; n = 1
EPHA1 = settings: read-out: apparent Kd; compound concentrations: 100 nM and 1000 nM (sheet 'Samples'), CATDS: 7.9880542471912896E-2; n = 1
GAK = settings: read-out: apparent Kd, compound concentrations: 100 nM and 1000 nM (sheet 'Samples'), n = 1
MAP2K1 = settings: read-out: apparent Kd; compound concentrations: 100 nM and 1000 nM (sheet 'Samples'), CATDS: 4.7289887756517802E-2; n = 1
NLK = settings: read-out: apparent Kd; compound concentrations: 100 nM and 1000 nM (sheet 'Samples'), CATDS: 5.29869352744404E-2; n = 1
RIPK2 = settings: read-out: apparent Kd, compound concentrations: 100 nM and 1000 nM (sheet 'Samples'), n = 1
RIPK3 = settings: read-out: apparent Kd; compound concentrations: 100 nM and 1000 nM (sheet 'Samples'), CATDS: 5.9537511979901002E-2; n = 1
TGFBR2 = settings: read-out: apparent Kd; compound concentrations: 100 nM and 1000 nM (sheet 'Samples'), CATDS: 0.233102504079717; n = 1
CSNK1A1 = settings: read-out: apparent Kd; compound concentrations: 100 nM and 1000 nM (sheet 'Samples'), CATDS: 5.98915782601789E-2; n = 1
CSNK1D = settings: read-out: apparent Kd; compound concentrations: 100 nM and 1000 nM (sheet 'Samples'), CATDS: 0.221506901273927; n = 1
CSNK1E = settings: read-out: apparent Kd; compound concentrations: 100 nM and 1000 nM (sheet 'Samples'), CATDS: 9.6112931202447002E-2; n = 1
DDR1 = settings: read-out: apparent Kd; compound concentrations: 100 nM and 1000 nM (sheet 'Samples'), CATDS: 4.72879881828875E-2; n = 1
DDR2 = settings: read-out: apparent Kd; compound concentrations: 100 nM and 1000 nM (sheet 'Samples'), CATDS: 3.7607039392505398E-2; n = 1
MAPK10 = settings: read-out: apparent Kd; compound concentrations: 100 nM and 1000 nM (sheet 'Samples'), CATDS: 4.8287227118758103E-2; n = 1
MAPK11 = settings: read-out: apparent Kd; compound concentrations: 100 nM and 1000 nM (sheet 'Samples'), CATDS: 4.7431075480448899E-2; n = 1
MAPK14 = settings: read-out: apparent Kd; compound concentrations: 100 nM and 1000 nM (sheet 'Samples'), CATDS: 0.132847798162957; n = 1
MAPK9 = settings: read-out: apparent Kd; compound concentrations: 100 nM and 1000 nM (sheet 'Samples'), CATDS: 6.4628535375358898E-2; n = 1
MAPKAPK2 = settings: read-out: apparent Kd; compound concentrations: 100 nM and 1000 nM (sheet 'Samples'), CATDS: 0.150637698751246; n = 1
PRKD2 = settings: read-out: apparent Kd; compound concentrations: 100 nM and 1000 nM (sheet 'Samples'), CATDS: 3.69212062314868E-2; n = 1
TGFBR1 = settings: read-out: apparent Kd, n = 1
ATM = settings: read-out: apparent Kd; compound concentrations: 100 nM and 1000 nM (sheet 'Samples'), CATDS: 0.55136512573741903; n = 1
PIP4K2C = settings: read-out: apparent Kd; compound concentrations: 100 nM and 1000 nM (sheet 'Samples'), CATDS: 0.19748549423912701; n = 1
PRKAG2 = settings: read-out: apparent Kd; compound concentrations: 100 nM and 1000 nM (sheet 'Samples'), CATDS: 0.19909509316552701; n = 1
BMPR1A = settings: read-out: apparent Kd; compound concentrations:100 nM and 1000 nM (sheet 'Samples'); n = 1
CSNK2A1;CSNK2A3 = settings: read-out: apparent Kd; compound concentrations:100 nM and 1000 nM (sheet 'Samples'); n = 1
CSNK2A2 = settings: read-out: apparent Kd; compound concentrations:100 nM and 1000 nM (sheet 'Samples'); n = 1
GSK3A = settings: read-out: apparent Kd; compound concentrations:100 nM and 1000 nM (sheet 'Samples'); n = 1
GSK3B = settings: read-out: apparent Kd; compound concentrations:100 nM and 1000 nM (sheet 'Samples'); n = 1
JAK2 = settings: read-out: apparent Kd; compound concentrations:100 nM and 1000 nM (sheet 'Samples'); n = 1
[1] = compound concentrations:100 nM and 1000 nM (sheet 'Samples')

## Oc1cc(Nc2ccnc3cc(I)ccc23)ccc1F [GW552771X]
ACVR1B; compound concentrations: 100 nM and 1000 nM (sheet 'Samples'), CATDS: 5.5704311303099698E-2
  potency estimated from few doses: 1050 nM
ACVR1; compound concentrations: 100 nM and 1000 nM (sheet 'Samples'), CATDS: 5.3500871089908003E-2
  potency estimated from few doses: 1220 nM
ACVR2B
  potency estimated from few doses: 4.54 nM
BCR; compound concentrations: 100 nM and 1000 nM (sheet 'Samples'), CATDS: 8.1652957748264393E-2
  potency estimated from few doses: 339 nM
BMPR1B
  potency estimated from few doses: 452 nM
CDC7
  potency estimated from few doses: 1710 nM
CDK4
  potency estimated from few doses: 1760 nM
EPHA1
  potency estimated from few doses: 359 nM
GAK; CATDS: 0.131761231196901
  potency estimated from few doses: 109 nM
MAP2K1
  potency estimated from few doses: 2050 nM
NLK
  potency estimated from few doses: 1260 nM
RIPK2; CATDS: 0.100310805321257
  potency estimated from few doses: 204 nM
RIPK3
  potency estimated from few doses: 838 nM
TGFBR2
  potency estimated from few doses: 32.2 nM

## CN1CCN(CCCNc2nccc(-c3c(-c4ccc(F)cc4)nn4cc(C(N)=O)ccc34)n2)CC1 [GW622475X]
ACVR1B; compound concentrations: 100 nM and 1000 nM (sheet 'Samples'), CATDS: 0.21340745676279499
  potency estimated from few doses: 16.5 nM
ACVR1; compound concentrations: 100 nM and 1000 nM (sheet 'Samples'), CATDS: 4.9335047128928999E-2
  potency estimated from few doses: 488 nM
CSNK1A1
  potency estimated from few doses: 252 nM
CSNK1D
  potency estimated from few doses: 15.6 nM
CSNK1E
  potency estimated from few doses: 72.3 nM
DDR1
  potency estimated from few doses: 576 nM
DDR2
  potency estimated from few doses: 1900 nM
GAK; CATDS: 4.4963876201462499E-2
  potency estimated from few doses: 712 nM
MAPK10
  potency estimated from few doses: 530 nM
MAPK11
  potency estimated from few doses: 569 nM
MAPK14
  potency estimated from few doses: 36.9 nM
MAPK9
  potency estimated from few doses: 200 nM
MAPKAPK2
  potency estimated from few doses: 29.3 nM
PRKD2
  potency estimated from few doses: 2180 nM
RIPK2; CATDS: 5.3537616523073803E-2
  potency estimated from few doses: 363 nM
TGFBR1; compound concentrations: 100 nM and 1000 nM (sheet 'Samples'), CATDS: 8.1591289102362505E-2
  potency estimated from few doses: 107 nM

## NC(=O)c1cc(-c2ccncc2)cc(-c2ccccc2)c1N [GSK625137A]
ACVR1B; compound concentrations: 100 nM and 1000 nM (sheet 'Samples'), CATDS: 0.24390652724185299
  potency estimated from few doses: 1010 nM
ATM
  potency estimated from few doses: 223 nM
PIP4K2C
  potency estimated from few doses: 1780 nM
PRKAG2
  potency estimated from few doses: 1730 nM

## COc1cccc(-n2ncc3c(N/N=C/c4ccncc4)ncnc32)c1 [GW784752X]
ACVR1B; [1]
  potency estimated from few doses: 725 nM
ACVR1; [1]
  potency estimated from few doses: 119 nM
BCR; [1]
  potency estimated from few doses: 641 nM
BMPR1A
  potency estimated from few doses: 1130 nM
CSNK2A1;CSNK2A3
  potency estimated from few doses: 882 nM
CSNK2A2
  potency estimated from few doses: 252 nM
GSK3A
  potency estimated from few doses: 47.2 nM
GSK3B
  potency estimated from few doses: 75.6 nM
JAK2
  potency estimated from few doses: 603 nM
TGFBR1; [1]
  potency estimated from few doses: 1520 nM
